From PubChem BioAssay (Tox21) come the findings set out here.

The structures appear in SMILES notation. Values joined by “and” are separate entries in the source; they are usually repeats but may differ in a detail not shown here. Equal values may be shown once. Results filed as inconclusive are left out. Unmarked numbers belong to inactive results. The call rests on the fitted dose curve; in most records, active means well fitted cell-killing curve with a large enough effect in the repeat runs; inconclusive means weak or mixed curves, or effect the other way; inactive means flat fitted curve, though single readings scatter.
On the % scale 0 is the no-effect control and ±100 the full control effect.

The nature of the test: qHTS RealTime-Glo MT Cell Viability Assay in HEK293 cells - 40 hour (AID 1224874). Further: nearly all actives have a fitted effect of over 50% in size. The following applies: RealTime-Glo luminescence; max response: hits give low values. From the text: U.S. Tox21 Program National Center for Advancing Translational Sciences [NCATS] NIH Chemical Genomics Center [NCGC] U.S. Environmental Protection Agency [EPA] National Institutes of Environmental Health Sciences [NIEHS] National Toxicology Program [NTP] U.S. Food and Drug Administration [FDA] Tox21 Assay Overview: Measure of cell viability is critical in the cell-base assay. Analysis of cell viability is necessary for the characterization of cell responses to cytotoxic drugs and environmental stress. A RealTime-Glo MT Cell Viability Assay to monitor cell viability in real time of continues cell culture during 40 hours of compound treatment was used to screen Tox21 10K library compounds in Hek293 cells. The RealTime-Glo MT Cell Viability Assay is a nonlytic, homogeneous, bioluminescent method to measure cell viability in real time using a simple, plate-based method. The assay involves adding NanoLuc luciferase and a cell-permeant prosubstrate to cells in culture. Viable cells reduce the proprietary prosubstrate to generate a substrate for NanoLuc luciferase. This substrate diffuses from cells into the surrounding culture medium, where it is rapidly used by the NanoLuc Enzyme to produce a luminescent signal. The signal correlates with the number of viable cells, making the assay well suited for cytotoxicity studies.
Tox21 Assay Protocol Summary: The mixture of Hek293 cell suspension and reagents were dispensed at 600cells/6 ul/well in 1536-well tissue culture treated black solid bottom plates using a Multidrop dispenser. After the assay plates were incubated at a 37 C/5% CO2 incubator for 5 hours, 23 nL of compounds dissolved in DMSO, positive and negative controls was transferred to the assay plate by a pintool work station. The plates were incubated at 37 C for 40 hours. The luminescence intensity were measured at 0h, 8h, 16h, 24h, 32h and 40h time points using ViewLux plate reader during compound treatment.
For orientation: qHTS replaces the single test concentration by a dilution series.
Take `CC(=O)CC(C)(C)O`: the max response is 0.169% and 3.54%.
For `O=c1[nH]cnc2[nH]ncc12` the value was -0.951% and 0.0063%.
Turning to `CC(C)(Oc1ccc(CCNC(=O)c2ccc(Cl)cc2)cc1)C(=O)O`, the max response is 3% and 2.4%.
For `CC(C)(C)c1cc(Cc2cc(C(C)(C)C)c(O)c(C(C)(C)C)c2)cc(C(C)(C)C)c1O` the value was 3.98% and -14.3%; for `CCc1ccccc1CC`, 10.8% and 1.1%.
Take `CC(C)=CCl`: the max response is 8.16% and 2.09%.
For `C=C(C)[C@H]1CC=C(C)C(=O)C1` the value was -1.87% and 0.747%; for `O=C(O)c1ccccc1C(=O)O`, -5.44% and 3.46%; for `CC(=O)CCC=C(C)C`, 10.6% and -4.31%.
In the case of `CC(=O)OCc1ccccc1`, the max response is -41.8% and -21%.
For `CCOC(=O)n1ccn(C)c1=S` the value was 1.12% and 2.41%; for `Cc1ccc([N+](=O)[O-])cc1S(=O)(=O)O`, 6.39% and 7.52%; for `CCOCC(=O)O`, -1.6% and 8.63%.
As to `CC1(C)S[C@@H]2[C@H](NC(=O)COc3ccccc3)C(=O)N2[C@H]1C(=O)O`, the max response was 0.704% and 1.33%.
For `CN/C(=C\[N+](=O)[O-])NCCSCc1csc(CN(C)C)n1` the value was 2.65% and -4.24%.
In the case of `CCNC(=S)NCC`, the max response is -2.25% and -1.34%.
As for `CC(CCO)CC(C)(C)C` (stereo not given), the figure is -6.13% and 0.884%; as for `CC(O)CC(C)(C)O` (stereo not given), 13.3% and 0.19%; as for `O=S(=O)(O)c1ccccc1`, 0.0472% and -6.62%.
As for `O=C(O)c1cc2ccccc2cc1O`, the figure is -2.62% and 6.1%; as for `N[C@H](Cc1c[nH]c2ccccc12)C(=O)O`, 20.7% and 3.97%; as for `O=C1CCCC1`, -0.988% and 5.09%.
For `C=CCc1ccc(OC)c(OC)c1` the value was 0.535% and 0.477%.
Turning to `Brc1ccc(Br)c(Br)c1`, the max response was -6.36% and -22.4%.
As for `c1ccc(Oc2ccccc2)cc1`, the figure is -2.3% and -6.04%; as for `COc1ccc(CCC(C)=O)cc1`, 7.39% and 0.508%; as for `CCCCCCO`, -0.525% and 0.519%.
With `COCCCN`, the max response is 3.35% and 3.08%.
For `CCCCCCCCCCCC(=O)OC` the value was -2.49% and 7.82%; for `Nc1ccc(Cl)c(N)c1`, -8.1% and -8.99%.
As for `CCCCCCCCCCCCCCCC(=O)OC(C)C`, the figure is 4.79% and -1.72%.
Regarding `CCNc1cccc(C)c1`, the max response was -1.66% and 8.48%.
For `CC(=O)OC1CC(C)OC(C)O1` (stereo not given) the value was 5.08% and 9.58%; for `CCOCCOCCOCCO`, 3.42% and 9.26%.
With `CCNc1ccccc1`, the max response is 0.38% and 24%.
As for `O=[N+]([O-])c1ccc2nc[nH]c2c1`, the figure is 4.04% and -21.2%; as for `CC(C)CCCCCCCOC(=O)CCCCC(=O)OCCCCCCCC(C)C`, -6.27% and 3.22%.
As for `CCO[Si](CCCN)(OCC)OCC`, the max response is -7.12% and 0.455%.
As for `COC(=O)c1cccnc1`, the figure is 0.779% and 5.01%; as for `C=CC[N+](C)(C)CC=C`, 2.31% and 7.96%.
